This is a sample that favours compounds with a hit; in the whole collection about 1.6% have one here.
BJeLR viability = kills HRASV12-expressing BJeLR cells; actives 0.17% (n = 300,000); inhibition, % (concentration not given with the values); AID 1554; BJeLR (HRASV12) viability, CellTiter-Glo ATP luminescence, 48 h; in the data active = inhibition above about 50%
CCHFV vOTU inh = CCHFV vOTU protease inhibition. Pep-AMC fluorescence. inhibition, % at 11.5 µM. actives 0.55% (n = 370,000). AID 651958; in the data active = inhibition above about 30%
Sa ugtP lethal = compounds lethal to S. aureus RN4220 ugtP deletion mutant; OD600 growth, 16 h; growth inhibition, % (concentration not given with the values); actives 0.54% (n = 330,000); in the data active = growth inhibition above about 68%
RN4220 kill = kills Staphylococcus aureus RN4220; S. aureus RN4220 growth, OD600, 16 h; inhibition, % (test concentration not listed); actives 0.33% (n = 330,000); in the data active = inhibition above about 85%
PfHsp40 rescue = compounds rescuing yeast from Plasmodium falciparum HSP40 toxicity; S. cerevisiae expressing PfHsp40, growth rescue, ATP luminescence; growth rescue, % at 12.5 µM; actives 0.68% (n = 340,000); in the data active = growth rescue above about 28%, passing the limit was not always enough;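 note: yeast W303a lacking pdr1 and pdr3 grown in galactose medium; growth measured after three days at 30 °C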
Hits are given with their value; - = inactive; ? = inconclusive; . = no result shown; ! = not confirmed by another sample.

SMILES	BJeLR viability	CCHFV vOTU inh	Sa ugtP lethal	RN4220 kill	PfHsp40 rescue
O=Cc1[nH]c2ccccc2c1N(C(=O)CCl)c1ccc([N+](=O)[O-])cc1	111	-	.	.	-
CC(=NN=C(C)c1cccs1)c1cccs1	.	.	-	-	.
O=C1/C(=C\c2cccc(O)c2O)SC(=S)N1Cc1ccccc1	-	-	.	.	-
O=C(Nc1nc(-c2ccc(Cl)s2)cs1)c1cccs1	-	-	99	-	?
Cc1ccc(Cn2ccc(-c3cnc(-c4ccccc4)s3)n2)cc1	-	-	-	-	-
CC(C)n1cnc2c(NCc3ccccc3)cc(Cc3ccc(F)cc3)cc21	.	-	.	.	115
Cc1ccc2oc(-c3ccccc3)c(C(=O)O)c(=O)c2c1	-	-	-	-	443.7
Oc1ccc(CNc2ccccc2F)c2cccnc12	-	-	-	-	39.2
CC1CN(C(=O)CCc2ccccc2)C(C)CN1C(=O)CCc1ccccc1 (stereo not drawn)	-	-	-	-	44.6
CC(=NNC(=O)c1nnn(-c2nonc2N)c1C)c1ccc(-c2ccccc2)cc1	.	.	-	-	.
Oc1ccc(CC2CNCCN2CC2(c3ccccc3)CC2)cc1 (stereo not drawn)	.	.	-	-	.
C=CCC[C@@H](Cc1ccc(F)cc1)C(=O)OC[C@H](Cc1c[nH]c2ccccc12)NC(=O)[C@@H](CC=C)CC(=O)NCCO	.	-	.	.	32.9
CCS(=O)(=O)c1ccc(N=Nc2ccc(O)c3ncccc23)c(OC)c1	-	-	-	-	214.5
COC(C(=O)NNS(=O)(=O)c1ccccc1[N+](=O)[O-])c1ccccc1 (stereo not drawn)	-	-	-	-	-
CCOc1ccc(C=NNC2=NCCCCC2)cc1	.	.	-	-	.
Cc1cc(N)c2cc(NC(=O)/C=C/c3ccccc3Cl)ccc2n1	107.5	.	-	-	-
CCc1ccc(/C=C/C(=O)c2cc(Br)ccc(=O)c2O)cc1	-	-	95.5	100.1	?
CCN1CCc2c(sc(NC(=O)c3cc4ccccc4cc3OC)c2C(N)=O)C1	60	-	-	-	-
Cc1ccccc1NC(=O)CN1C(=O)NC(C)(c2ccc3c(c2)OCO3)C1=O (stereo not drawn)	-	-	-	-	35.3
C/C(=N\NC(=S)NCCc1ccccc1)c1ccc(C)cc1	-	-	.	.	30
Cc1cccc(C)c1NC(=O)COc1cccc(C=NNC(=O)C(=O)NCc2ccccc2)c1	.	.	-	-	.
COC(=O)C1=C(c2ccccc2OCc2ccccc2)CC2CCC1N2C(=O)NCc1ccc(Br)cc1 (stereo not drawn)	.	.	-	-	.
O=C(C=Cc1ccccc1)c1cc(Br)ccc1O	.	-	-	-	-
c1ccc(-c2nnc(SCC3CCCCO3)nc2-c2ccccc2)cc1 (stereo not drawn)	-	-	93.7	-	-
CC(C)(Sc1ccc(CCN(CCCCC2CCCCC2)C(=O)NC2CCCCC2)cc1)C(=O)O	.	-	85.8	-	-
SMILES	BJeLR viability	CCHFV vOTU inh	Sa ugtP lethal	RN4220 kill	PfHsp40 rescue
O=C(/C=C/c1cccs1)Nc1cccc(NC(=O)/C=C/c2cccs2)n1	-	-	-	-	-
COC(=O)c1ccc2cc(OC)cc([N+](=O)[O-])c2n1	.	-	.	.	37
Cn1cccc1C(=O)OCc1ccc(C(C)(C)C)cc1	-	-	94.2	-	-
COc1ccc(/C=C2\CN(Cc3ccccc3)C/C(=C\c3ccc(OC)c(O)c3)C2=O)cc1O	69	-	.	.	-
Cc1c(C=NNC(=O)CNc2ccccc2)c2ccccn2c1C(=O)c1ccccc1	.	.	-	-	.
O=C(Nc1ccc2nn(-c3ccccc3)nc2c1)c1cccnc1	.	-	-	-	114.6
CN(C)c1ccc(C=C2C(=O)NC(=S)NC2=O)cc1	.	-	-	-	-
O=C1CCCC2=C1C(c1ccccc1)n1c(sc(=Cc3cccc(F)c3)c1=O)=N2 (stereo not drawn)	.	.	-	-	.
CCCc1ccc(Oc2cn[nH]c2-c2ccc(O)cc2O)cc1	.	-	90.1	-	181.5
COC(=O)c1ccc(C=NNC(=O)c2cccc(F)c2)cc1	.	.	-	-	.
Cc1c(Cl)cnn1CC(=O)NC1C(=O)N2C(C(=O)O)=C(CSc3nnnn3C)CSC12 (stereo not drawn)	-	-	100.5	100.2	-
CC1=C(/C=C/C(C)=C/C=C/C(C)=C\C(=O)O)C(C)(C)CCC1	-	-	.	.	-
COc1ccc(CN(C)C(=O)C2CCN(S(=O)(=O)c3cccs3)CC2)cc1F	.	-	-	-	68.6
C#CCOCCOCCOCCNc1nc(N2CCN(C(=O)C(CCCN=C(N)N)n3cc(C(N)C(C)CC)nn3)CC2)nc(N2CCN(C(=O)C(C(C)O)n3cc(C(N)CCCCN)nn3)CC2)n1 (stereo not drawn)	.	.	-	-	.
CC1(C)S[C@@H]2[C@H](NC(=O)Cc3ccccc3)C(=O)N2[C@H]1C(=O)O	-	-	100	100	-
COc1ccc(CNc2nc(-c3ccccc3)nc3ccccc23)cc1OC	-	32.0	-	-	-
CN1CC[C@@]2(C)c3cc(O)ccc3N(C)C2O1 (stereo partly drawn)	-	.	.	.	-
CN(C)c1ccc(C=Nn2c(-c3ccccc3Br)n[nH]c2=S)cc1	.	.	-	-	.
Cc1nc(-c2ccccn2)nc(N2CCOCC2)c1Cl	-	-	-	-	-
C=CCC[C@@H](Cc1ccc(F)cc1)C(=O)OC[C@@H](Cc1c[nH]c2ccccc12)NC(=O)[C@@H](CC=C)CC(=O)NCCO	.	-	-	-	39.7
Cc1onc(-c2ccccc2)c1C(=O)ON=C(N)c1ccc([N+](=O)[O-])o1	.	.	-	-	.
COc1ccc(CCC(=O)Nc2c(-c3ccc(N(C)C)cc3)[nH][nH]c2=O)cc1	.	108.7	.	.	.
Cc1ccc(-c2ccc(C=N/N=C3/NC(=O)C(CC(=O)O)S3)o2)c([N+](=O)[O-])c1 (stereo not drawn)	.	.	-	-	.
CCCCCCc1ccc(N2CC(C)C(CC(=O)NCc3ccccc3)C2=O)cc1 (stereo not drawn)	.	.	-	-	.
O=C(/C=C/c1ccccc1)Nc1scc(-c2ccccc2)c1C(=O)O	-	-	-	-	51
CC1NC(=O)c2cc([N+](=O)[O-])cc(I)c2OCCC(C(N)=O)NC(=O)C(CCCCN)NC1=O (stereo not drawn)	.	.	-	-	.
O=C(NC1CCS(=O)(=O)C1)C(=Cc1ccco1)NC(=O)c1ccccc1 (stereo not drawn)	.	.	-	-	.
COC(=O)c1c(-c2ccc(OC)cc2)sc2ccc(OC)cc12	.	-	91	-	-
CCCCCN=C(N)N/N=C/c1c[nH]c2ccc(OC)cc12	70	-	.	.	-
CN(Cc1ccccc1F)C(=O)c1ccc(Oc2ccccc2)cc1	-	-	91.3	-	-

High-throughput results: PubChem BioAssay, several laboratories
